Results filed as inconclusive are left out. Calls of active or inactive are those of the source. Calls follow the shape of the dose curve; as a rule, active = well fitted cell-killing curve with a large enough effect; inconclusive = small, poorly fitted or top-dose-only effect; inactive = flat fitted curve, though single readings scatter.
Assay: Cell Viability - LYMP2-013 (AID 970); also: nearly all actives have a fitted effect of over 55% in size;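 as to activity change, negative = cytotoxic: 0% = DMSO only and full inhibition = tetraoctylammonium bromide control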
Details: LYMP2-013 lymphoblastoid cells viability; series mostly up to 92.2 µM; activity change, negative = cytotoxic: at the top concentration
Text: NIH Chemical Genomics Center [NCGC]
NIH Molecular Libraries Screening Centers Network [MLSCN]
National Institutes of Environmental Health Sciences [NIEHS]
National Toxicology Program [NTP]
We have developed a 1536-well cell-based assay for quantitative high throughput screening (qHTS) against a number of cell lines to determine in vitro cytotoxicity of small molecules. This particular assay uses a human lymphoblastoid cell line (LYMP2-013) purchased from Coriell Institute for Medical Research.
NCGC Assay Protocol Summary:
The CellTiter-Glo luminescent cell viability assay (Promega) is a homogeneous method to measure the number of viable cells in culture. The end point readout of this assay is based on quantitation of intracellular ATP, an indicator of metabolic activity, using the luciferase reaction. Luciferase catalyzes the oxidation of beetle Luciferin to oxyluciferin and light in the presence of ATP. The luminescent signal is proportional to amount of ATP present.
Using the CellTiter-Glo luminescent cell viability assay, the amount of cellular ATP was measured in the lymphoblastoid cell line with complete culture medium following compound treatment for 24 hours. The assay was performed in opaque white Kalypsys 1536-well plates. In the screen, tetraoctylammonium bromide was used as positive control. Library compounds were measured for their ability to cause acute toxicity in the cell line, as reflected by a decrease in intracellular ATP levels, in a concentration-dependent manner. […] AC50 values were determined from concentration-response data modeled with the standard Hill equation.
qHTS protocol for CellTiter Glo lymphoblastoid cellular assay
[Step] [Parameter] [Value] [Description]
1. Reagent; 5 uL; 2500 lymphoblastoid cells/well
2. Time; 5 hr; 37 C incubation
4. Controls; 23 nL; Tetraoctylammonium bromide 6.4pM to 92 uM
5. Time; 24 hr; 37 C incubation
6. Reagent; 5 uL; CellTiter Glo reagent
7. Time; 30 min; Room Temperature
8. Detection; Luminescence; Viewlux plate reader
Keywords: cell viability, cytotoxicity, lymphoblastoid cell line, luminescence, NTPHTS, NTPHTS_NCGC, NIEHS, DSSTox, MLSMR, MLSCN, NIH Roadmap, qHTS, NCGC
Potency is read from the fitted curve at half-maximal effect.

| Compound | Potency | activity change, negative = cytotoxic |
| --- | --- | --- |
| CC(=O)Oc1ccccc1C(=O)Nc1ncc([N+](=O)[O-])s1 | 39.8 µM (active) |  |
| NCC(O)c1ccc(O)cc1 (configuration not stated) |  | -2.93% (inactive) |
| Oc1ccccc1-c1ccccc1 |  | -13.8% (inactive) |
| Oc1ccc(Cl)cc1Cc1ccccc1 |  | -4.56% (inactive) |
| CCCC(C)(COC(N)=O)COC(=O)NC(C)C (configuration not stated) |  | -14.5% (inactive) |
| N[C@@H](Cc1ccc(N(CCCl)CCCl)cc1)C(=O)O | 39.8 µM (active) |  |
| Oc1cccc2cccnc12 | 15.8 µM (active) |  |
| CC(COc1ccccc1)N(CCCl)Cc1ccccc1 (configuration not stated) | 39.8 µM (active) |  |
| c1ccc2c(c1)Nc1ccccc1S2 |  | -17.2% (inactive) |
| OCCOc1ccccc1 |  | -1.12% (inactive) |
| CCOP(=S)(OCC)Oc1cc(C)nc(C(C)C)n1 |  | -11.1% (inactive) |
| CNCC(O)c1ccc(O)cc1 (configuration not stated) |  | -3.91% (inactive) |

— PubChem BioAssay (NCATS)
